Screens from PubChem BioAssay.
DT40 TDP1 no CPT – qHTS for Inhibitors of human tyrosyl-DNA phosphodiesterase 1 (TDP1): qHTS in cells in absence of CPT; hit rate 15% among 420,000; DT40 Tdp1-/- hTDP1 cells, no CPT, ATP luminescence, 48 h; Potency, µM (doses to about 46.2 µM), actives largely listed as inhibitors; also: nearly all actives have a fitted effect of over 55% in size
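Readout: luminescence from CellTiter-Glo after 30 min in the dark at RT. Cells: DT40 Tdp1-/- with stable hTDP1, 400/well. Exposure: compounds alone, ≥48 hr, 37 °C.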
DT40 TDP1 CPT – DT40-hTDP1 cell growth loss with CPT | AID 686979 | Potency, µM (doses to about 46.2 µM), most hits filed as inhibitors | chicken DT40 Tdp1-/-;hTDP1 cells + 20 nM CPT, ATP luminescence, 48 h | hit rate 12% among 420,000; also: nearly all actives have a fitted effect of over 55% in size
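Chicken DT40 Tdp1-/- cells complemented with human TDP1, 400 cells/well, exposed to compounds plus 20 nM camptothecin for at least 48 h at 37 C; viability read as ATP content by CellTiter-Glo luminescence.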
MCF10A rerep – DNA re-replication induction in MCF 10a cells; MCF 10A DNA re-replication, Hoechst nuclear intensity, 48 h; Potency, µM (titrated, usually from 46.1 µM), actives largely listed as activators; hit rate 2.9% among 350,000; AID 624296; also: nearly all actives have a fitted effect of over 50% in size
Chronic BCR inh – inhibitors of chronic active B-cell receptor signaling | ABC-DLBCL IkBa-CBG/CBR reporter, luminescence ratio, 4 h | Potency, µM (titrated, usually from 46.1 µM), hits mostly inhibitors | hit rate 0.05% among 340,000 | AID 493014; active = well fitted inhibition curve with a large enough effect in the signal ratio, with a control signal flat, not every such curve was filed as active; inconclusive = small, poorly fitted or top-dose-only effect, or effect the other way, or a change in a side signal; the % refers to the signal ratio
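Doxycycline induced both beetle luciferases in TMD8 lymphoma cells; IKK-driven degradation limits the IkappaBalpha-fused green signal, while red luminescence normalises for cell number and nonspecific effects. Compounds tested up to 46 uM, 4 hrs.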
IL1B secr inh – blocks inflammasome-driven IL-1 beta release | THP-1 LPS/ATP IL-1B secretion, AlphaLISA, 16 h; active compounds read low | activity change, % at 57.5 µM | hit rate 4.7% among 360,000; in the data active = activity change below about -50%; inconclusive = mostly about -30% to -49%
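Secreted IL-1B measured by AlphaLISA bead assay after 16 h compound exposure of THP-1 cells; compounds (final up to 57.5 uM) added 1 h before LPS (250 ng/mL) and ATP (1.25 mM) stimulation; lower signal means less secretion.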
SW480 rerep – DNA re-replication induction in SW480 cells; hit rate 1.8% among 340,000; AID 624297; Potency, µM (top dose mostly 46.1 µM), actives largely listed as activators; SW480 DNA re-replication, Hoechst DNA content imaging, 48 h; also: nearly all actives have a fitted effect of over 55% in size
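SW480 cells exposed to compounds for 48 hr at 37 C, 5% CO2, then Hoechst-stained 40 min. Nuclear DNA content imaged by fluorescence scanning (405 nm excitation, 500-530 nm emission); re-replication scored as increased high-intensity nuclei.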
A number is an active result; - = inactive; ? = inconclusive; . = not tested or not shown; ! = not active in a repeat; [ ] = another dose, or the depositor's remark. This is a sample that favours compounds with a hit; in the whole collection about 19% have one here. Unless noted, calls follow the shape of the dose curve; as a rule, active = well fitted curve in the direction sought with a large enough effect; inconclusive = small, poorly fitted or top-dose-only effect, or another doubt; inactive = no such curve, though single readings can be large; an effect the other way counts as inactive or inconclusive.

SMILES	DT40 TDP1 no CPT	DT40 TDP1 CPT	MCF10A rerep	Chronic BCR inh	IL1B secr inh	SW480 rerep
O=C(NCC(c1ccccc1Cl)N1CCCC1)C1CCN(C(=O)Nc2ccccc2)CC1 (configuration not stated)	-	-	-	-	-	-
CCCN1CCC(=O)N([C@H](CSc2ccc(C)cc2)c2ccccc2)CC1	8.2µM	16µM	?	-	-	-
Cc1cccc(C(=O)NCC(=O)N2CCN(S(=O)(=O)c3cc(C)ccc3C)CC2)c1	?	?	?	-	-	-
CCOc1ccc(C/C(O)=C2\C(=O)CC(C)(C)CC2=NCC(=O)O)cc1OCC	-	-	-	-	-	-
O=C(Nc1ccc(Cl)cc1)c1ccc2c(c1)N(Cc1ccccc1)C(=O)c1ccccc1S2(=O)=O	23µM	16µM	.	.	.	.
CCCn1c(/C=N/Nc2nc3ccccc3[nH]2)nc2ccccc21	?	?	?	-	-52	.
Cc1ccc(-n2c(-c3ccccc3)c[n+]3c2CCc2ccccc2-3)c(C)c1	0.037µM	0.21µM	-	?	-99	-
O=c1[nH]cnc2c1ncn2[C@H]1CC[C@@H](CO)O1	12µM!	9.2µM!	-	-	-	-
COc1ccc(/C=N/Nc2ccccn2)cc1O	-	-	-	?	-	-
CCN(CC(=O)Nc1ccc2c(c1)OCCO2)S(=O)(=O)c1ccc(F)cc1	-	-	-	-	-	-
Cc1ccc(C)c(OCC(=O)Nc2cc(NC(=O)COc3cc(C)ccc3C)cc(C(=O)O)c2)c1	?	-	?	-	-	-[9.22 µM]
Fc1cccc(Cc2c(-c3ccco3)nc3c4ccccc4ccn23)c1	6.51µM	6.51µM	.	.	-	.
COc1cc(Cl)c(C)cc1NC(=O)CC(c1ccc(F)cc1)N1Cc2ccccc2C1=O (configuration not stated)	18.4µM	23.1µM	.	.	.	.
O=C(Nc1ccc(Cl)cc1)c1ccc(-n2cncn2)c([N+](=O)[O-])c1	16µM	?	-	-	-	-
Cc1cccc(CCN=c2c([N+](=O)[O-])nn(-c3ccccc3)n2O)c1	?	15µM	-	?	?	-
CC1CCN(c2ncnc3c2cnn3-c2ccccc2)CC1	?	-	-	?	-	-
Cc1ccccc1CN1CCc2nnc(C(C)NC(=O)C3CCN(C)CC3)n2CC1 (configuration not stated)	-	-	.	.	.	.
CC(C)n1nc(C(=O)Nc2cccc(S(=O)(=O)N3CCCCC3)c2)c2ccccc2c1=O	-	13µM	-	-	-	-
CCOC(=O)N/N=C\c1ccc([N+](=O)[O-])o1	22.4µM	?	-	-	-	-
CN1CCN(c2ccc(CNS(=O)(=O)c3ccc(F)cc3Cl)cc2)CC1	?	18µM	-	-	-	-
Cc1ccc(C2(C)NC(=O)N(CC(=O)Nc3ccc(Cl)c(S(=O)(=O)N4CCCCC4)c3)C2=O)cc1 (configuration not stated)	18.4µM	?	-	?	-	-
Cc1ccc(C)c(S(=O)(=O)N2CCN(C(=O)[C@@H](NC(=O)c3ccc(F)cc3)C(C)C)CC2)c1	20.6µM	?	-	-	-	-
NS(=O)(=O)c1ccc(S(=O)(=O)N2CCCC(c3ccccc3)C2)cc1 (configuration not stated)	23µM	?	.	.	-	.
Cc1ccc(NC(=S)N/N=C/c2ccc(Cl)c([N+](=O)[O-])c2)cc1	-	-	?	?	-	-
O=C(Cc1ccccc1[N+](=O)[O-])OCC(=O)N1CCN(c2ccccc2)CC1	-	-	?	-	-	?
SMILES	DT40 TDP1 no CPT	DT40 TDP1 CPT	MCF10A rerep	Chronic BCR inh	IL1B secr inh	SW480 rerep
CCC(C)NC(=O)CSc1nc(-c2cccs2)cc(C(F)(F)F)n1 (configuration not stated)	?	?	-	-	-	-
Nc1nc2ccc(Cl)cc2cc1C(=O)NCCc1ccc(Cl)cc1Cl	?	?	.	.	-	.
O=Cc1ccc2[nH]ccc2c1	-	-	.	.	.	.
CC(=O)c1cccc(NC(=O)CCCN2C(=O)COc3ccc(C)cc32)c1	?	18.4µM	.	.	.	.
O=C(NC1CCN(S(=O)(=O)c2cccc([N+](=O)[O-])c2)CC1)C1CCCCC1	-	-	-	-	-	?
CCOC(=O)c1sc(NC(=O)C(C)(C)C)cc1C	-	-	-	-	-	-
C=CCN1C=C2C(=O)C(C)(OC(=O)C3CCCC3)C(=O)C(c3ccccc3)=C2C=C1CCCC(=O)OC (configuration not stated)	-	-	-	-	-	-[9.22 µM]
COc1ccc(C(=O)NC(=S)NNC(=O)c2ccco2)cc1	20.6µM	18.4µM	-	-	-	?
c1ccc2c(c1)CCN(c1nc3ccccc3n3cnnc13)C2	?	23µM	-	?	-	-
CC(=O)c1ccc(NC(=O)C2CCN(S(=O)(=O)c3cccs3)CC2)cc1	?	?	-	-	-	-
Cc1ccc(CN(C)C(=O)c2cccc(S(=O)(=O)N3CCN(Cc4ccccc4)CC3)c2)o1	?	?	-	-	-	-
CS(=O)(=O)c1ccc(Sc2nc3ccccc3s2)c([N+](=O)[O-])c1	13µM	10µM	?	?	-121	7.3µM
Cc1nc2c(OCc3ccccc3)cccn2c1N(C)C(=O)C1CCCCC1	?	?	.	.	-	.
CC(=O)OC1[C@H](Oc2c(O)c(C)c3c4c2[C@@H](C)CC[C@@H]4[C@@H](C)C[C@@H]3C=C(C)C)OC[C@@H](O)[C@@H]1O (some centres not stated)	-	-	?	-	-	-
CCOCc1c(C(=O)NCC(c2ccco2)N2CCCC2)oc2ccccc12 (configuration not stated)	?	23µM	-	-	-	-
Cn1cnc(S(=O)(=O)Nc2ccc(Cl)c(C(F)(F)F)c2)c1	-	-	-	-	-	-
CC(Sc1nc(N)c2c3c(sc2n1)CSC(C)(C)C3)C(=O)Nc1ccccc1 (configuration not stated)	13µM	18.4µM	?	-	?	?
C[n+]1cccc(O)c1SCc1ccccc1	4.61µM	5.17µM	-	?	-	-
CN1CC[C@H](CN2c3ccccc3Sc3ccccc32)C1	13µM	?	?	.	.	?
Cc1ccc(NC(=O)c2ccc(C(C)(C)C)cc2)cc1-n1cnnn1	29.1µM	?	-	-	-	-
O=C(NCCc1ccccc1)C(=O)NCC1CCCN1S(=O)(=O)c1ccccc1 (configuration not stated)	10.3µM	13µM	23.1µM	-	-	18.4µM
COC(=O)C[C@@H]1OC[C@H](CO)N1S(=O)(=O)c1ccc(C)cc1	-	-	.	.	-	.
CSc1cccc(NC(=O)CN2C(=O)COc3ccc(Cl)cc32)c1	20.6µM	?	.	.	.	.
